# Measured values published in ChEMBL document CHEMBL1157539, “Thousands of chemical starting points for antimalarial lead identification” (Nature, 2010).
# Key:
# Assay type in all cases: functional
# Plasmodium falciparum [1] = assay: GSK_TCMDC: Inhibition of Plasmodium falciparum 3D7 in whole red blood cells, using parasite LDH activity as an index of growth. Test compounds present at 2uM
# Plasmodium falciparum [2] = assay: GSK_TCMDC: Inhibition of Plasmodium falciparum Dd2 in whole red blood cells, using parasite LDH activity as an index of growth. Test compounds present at 2uM
# HepG2 = assay: GSK_TCMDC: Percent inhibition of human HepG2 cell line. Test compounds present at 10uM.
Structure (SMILES),Inhibition (Plasmodium falciparum [1]) [%],Inhibition (Plasmodium falciparum [2]) [%],Inhibition (HepG2) [%]
Br.CC1(C)N=C(N)N=C(N)N1OCCCOc1cccc(C(=O)O)c1,94,96,73
Cc1ccc(S(=O)(=O)n2nccc2-c2c(-c3ccc(Cl)cc3)noc2C)cc1,97,97,0
CCn1c(-c2nonc2N)nc2c(-c3ccccc3)ncc(OCCCNCCCN3CCOCC3)c21.O=C(O)C(F)(F)F,100,91,28
FC(F)(F)c1ccc2[nH]c(-c3cccc(-c4ccc(CNCC5CCCO5)cc4)c3)nc2c1.O=C(O)C(F)(F)F (centres undefined),99,99,29
CS(=O)(=O)c1ccc(CNCc2ccc(-c3cccc(-c4nc5cc(C(F)(F)F)ccc5[nH]4)c3)cc2)cc1.O=C(O)C(F)(F)F,100,100,54
NC1=NC2(CCCCC2)N(OCCCCCCN2C(=O)c3ccccc3C2=O)C(N)=N1,98,16,20
O=C(Nc1cccc(F)c1)N(Cc1ccc(-c2ccc(CN3CCNCC3)cc2)cc1)C1CCN(Cc2ccccc2)CC1.O=C(O)C(F)(F)F,100,53,18
O=C(O)C(F)(F)F.O=C1OC2(CN1CC1CCN(Cc3ccc(O)cc3Cl)C1)c1ccccc1-c1ccccc12 (centres undefined),84,84,16
O=C(CCc1c[nH]cn1)Nc1cccc(-c2ccc(-c3nc4ccccc4[nH]3)s2)c1,92,37,11
Fc1ccc2[nH]ccc(=NN=Cc3ccccc3Cl)c2c1,100,39,3
O=C(/C=C/c1ccc(Cl)c(Cl)c1)NCCCCCN1CCCN(C(=O)Nc2cccc(Cl)c2)CC1,100,2,11
Br.Oc1ccc(CCNCCCCCCNCCc2ccc(Cl)c(Cl)c2)cc1O,100,2,21
CCn1c(-c2nc(-c3ccnc(N4CCN(C)CC4)c3)cnc2N)nc2cc(S(C)(=O)=O)ccc21,100,76,44
COc1ccccc1CCN1CCC(CN(C)Cc2ccc(O)c(Cl)c2)CC1,100,52,19
Cn1ccc(C(=O)Nc2ccc3c(c2)CN(Cc2ccc(N4CCCC4)o2)CCC3)n1.O=CO,80,72,19
O=C(Nc1ccc(S(=O)(=O)N2CCCCCC2)cc1)c1cc(-c2ccccc2O)n[nH]1,100,76,16
COc1cc2nc(N3CCC(CNC(=O)c4ccc(-c5ccc(-c6noc(C)n6)cc5)cc4)CC3)nc(N)c2cc1OC,98,100,96
COc1cccc(-c2ccc(C(=O)NC3CCN(Cc4ccc(N(C)C)cc4)CC3)s2)c1.O=C(O)C(F)(F)F,81,20,8
CCCOc1cc(O)c(-c2[nH]nc(C)c2Oc2ccccc2)cc1CC,91,46,0
CSc1cccc(Nc2nc3ccc(S(=O)(=O)NCC(C)C)cc3n2C(C)C(C)C)c1 (centres undefined),93,91,3
Cc1[nH]n(-c2cccc(Cl)c2)c(=O)c1-c1ccc(Cl)cc1,99,41,0
CO/C(=C\C=C\c1cc2cc(Cl)c(Cl)cc2[nH]1)C(=O)NC1CCN(CCOc2ccccc2)CC1,100,94,35
O=C(Nc1cccnc1)c1cc(-c2cccnc2)nc2ccc(Cl)cc12,97,50,45
O=C(Nc1ccc(N2CCN(Cc3ccccc3Cl)CC2)cc1)c1ccc([N+](=O)[O-])o1,91,67,100
CCCCSc1ccc2nc(-c3c[nH]c4ccc(C#N)cc34)cn2c1,94,37,3
COC(=O)c1cc(OC)c(OC)cc1NC(=O)NC12CC3CC(CC(C3)C1)C2,94,3,6
Cc1n[nH]c2cc(Nc3nccc(Nc4ccc(Oc5ccccc5)cc4)n3)ccc12.Cl,100,98,8
COc1cc2nc(N3CCC(CNC(=O)c4ccc(-c5ccc(C(=O)N(C)C)cc5OCCN(C)C)cc4)CC3)nc(N)c2cc1OC,95,0,0
